Reference: PubChem BioAssay (NCI)
This is part of a sample that, as a whole, favours compounds with a hit. Of some 83,000 tested, about 20% had one in any assay.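 Percent growth is the endpoint: 0 to 100 indicates growth inhibition (40 means 60% inhibition), 0 means no net growth, and negative values indicate cell death.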 Activity calls are given as the source filed them. How the source made its calls: active means growth percent below 10; inactive means the rest.

Columns and labels:
Test in all cases: NCI-60 one-dose screen, 48 h (100 = growth as untreated, 0 = no growth, -100 = all killed)
Details in all cases: 10 µM unless noted
T-47D breast = system: T-47D breast
BT-549 breast = system: BT-549 breast
MDA-MB-435 melanoma = system: MDA-MB-435 melanoma
SW-620 colon = system: SW-620 colon
MCF7 breast = system: MCF7 breast
HCT-116 colon = system: HCT-116 colon
KM12 colon = system: KM12 colon
HCC-2998 colon = system: HCC-2998 colon

Measured: growth

CCCCC/C(=C\c1ccccc1)C1OC(C)C(C)O1 (configuration not stated)
inactive: T-47D breast 94.4% | BT-549 breast 95.7% | MDA-MB-435 melanoma 105% | SW-620 colon 103% | MCF7 breast 102% | HCT-116 colon 81.7% | KM12 colon 98.8%

COc1ccc(C2=NN(c3nc(-c4ccc(OC)cc4)c(C#N)c(=O)n3C)C(=O)CC2)cc1
inactive: T-47D breast 92.4% | BT-549 breast 107% | MDA-MB-435 melanoma 109% | SW-620 colon 108% | MCF7 breast 92% | HCT-116 colon 97.4% | KM12 colon 107%

COc1ccc2c(c1)c1nc3cc(C)c(C)cc3nc1n2CCN(C)C
inactive: T-47D breast 25.3% | BT-549 breast 56% | MDA-MB-435 melanoma 18.1% | KM12 colon 18%
active: SW-620 colon -66.1% | MCF7 breast -69.9% | HCT-116 colon -70.1%

O=C(/C=C/c1cccc2ccccc12)Nc1ncc(Cc2ccccc2)s1
active: MDA-MB-435 melanoma -64.7% | HCT-116 colon 8.93%
inactive: T-47D breast 16% | BT-549 breast 24.8% | SW-620 colon 13.7% | MCF7 breast 10.8% | KM12 colon 15.8%

O=C(O)/C(=C/c1ccc(O)cc1)c1ccccc1
inactive: T-47D breast 94.6% | BT-549 breast 95.5% | MDA-MB-435 melanoma 109% | SW-620 colon 105% | MCF7 breast 98% | HCT-116 colon 92.7% | HCC-2998 colon 95.8% | KM12 colon 107%

O=c1[nH]c(=S)[nH]c2nc[nH]c12
inactive: T-47D breast 105% | BT-549 breast 109% | MDA-MB-435 melanoma 110% | SW-620 colon 99.2% | MCF7 breast 97.4% | HCT-116 colon 93.9% | KM12 colon 106%

N#CC1=C(N)Oc2c(c(N)nn2-c2ccccc2)C1c1ccc(Cl)cc1Cl (configuration not stated)
inactive: T-47D breast 77.6% | BT-549 breast 97.8% | MDA-MB-435 melanoma 103% | SW-620 colon 100% | MCF7 breast 98.3% | HCT-116 colon 94.4% | KM12 colon 99.3%

COc1ccc(O)c(-c2cc(-c3ccc(Cl)cc3)c(C#N)c(=O)[nH]2)c1
active: BT-549 breast 9.41% | MDA-MB-435 melanoma 5.98%
inactive: T-47D breast 57.3% | SW-620 colon 74.7% | MCF7 breast 46.6% | HCT-116 colon 73.4% | KM12 colon 57.6%

COc1ccc(CCN2C(=O)C(C)(C)SC2=S)cc1OC
inactive: T-47D breast 104% | BT-549 breast 105% | MDA-MB-435 melanoma 99.2% | SW-620 colon 103% | MCF7 breast 98.5% | HCT-116 colon 97.6% | HCC-2998 colon 106% | KM12 colon 101%

COc1cc(-c2cc(-c3nc4ccccc4[nH]3)[nH]n2)cc(OC)c1OC
active: T-47D breast 6.65%
inactive: BT-549 breast 36.4% | MDA-MB-435 melanoma 19.2% | SW-620 colon 59.4% | MCF7 breast 44.2% | HCT-116 colon 38.7% | KM12 colon 27%

COc1cc(-c2cc3ncccc3c3[nH]c(=O)c4cccnc4c23)cc(OC)c1OC
inactive: T-47D breast 37.5% | BT-549 breast 49.1% | SW-620 colon 32.9% | MCF7 breast 17.3% | HCT-116 colon 17.8% | KM12 colon 30.7%
active: MDA-MB-435 melanoma -26.2%

Nc1c(C(=O)Nc2cccc(Br)c2)sc2nc3c(cc12)C(=O)CCC3
active: MDA-MB-435 melanoma -53.3%
inactive: T-47D breast 30% | BT-549 breast 57.8% | SW-620 colon 25% | MCF7 breast 22.1% | HCT-116 colon 33.4% | KM12 colon 18.6%

C=C(C)[C@@H]1CC[C@]2(C(=O)OC)CC[C@]3(C)[C@H](CC[C@@H]4[C@@](C)(CC/C(N)=N/O)[C@H](C(=C)C)CC[C@]43C)[C@@H]12
inactive: T-47D breast 91% | BT-549 breast 97.8% | MDA-MB-435 melanoma 101% | SW-620 colon 97.4% | MCF7 breast 88.3% | HCC-2998 colon 96.3% | KM12 colon 99.1%

COC(c1ccccc1)(c1ccccc1)c1ccccc1
inactive: T-47D breast 87.1% | BT-549 breast 95.7% | MDA-MB-435 melanoma 108% | SW-620 colon 99.1% | MCF7 breast 115% | HCT-116 colon 104% | KM12 colon 82.2%

c1ccc(-c2nc(Nc3ccc(-c4nc5ccccc5[nH]4)cc3)nc(N3CCOCC3)n2)cc1
inactive: BT-549 breast 33.7%
active: T-47D breast -62.3% | MDA-MB-435 melanoma -81.1% | SW-620 colon -82.9% | MCF7 breast -76.2% | HCC-2998 colon -80.7% | KM12 colon -76.6%

CCc1nnc(NC(=O)c2ccoc2COc2ccccc2)s1
active: MDA-MB-435 melanoma -26.1%
inactive: T-47D breast 45.7% | BT-549 breast 51.2% | SW-620 colon 24% | MCF7 breast 24% | HCC-2998 colon 69% | KM12 colon 31.6%

COc1cc(OC)c2c(c1)c1nc3cc(C)c(C)cc3nc1n2CCN(C)C
inactive: T-47D breast 74.3% | BT-549 breast 97.4% | MDA-MB-435 melanoma 91.7% | SW-620 colon 66% | MCF7 breast 66.2% | HCC-2998 colon 93.9% | KM12 colon 86.3%

Cc1cc(N2CCOCC2)nc(N(CCCNc2ccnc3cc(Cl)ccc23)Cc2ccco2)n1
inactive: T-47D breast 35.3% | BT-549 breast 37.8% | SW-620 colon 21.4% | MCF7 breast 15.5% | HCC-2998 colon 87.9% | KM12 colon 33.3%
active: MDA-MB-435 melanoma -20.1%

Cc1ccc(-c2ccc(/C=C(\C#N)c3nc(-c4ccco4)cs3)o2)cc1
inactive: BT-549 breast 103% | MDA-MB-435 melanoma 98.6% | SW-620 colon 99.8% | MCF7 breast 14.5% | HCC-2998 colon 54.8% | KM12 colon 61.2%
active: T-47D breast -22.8%

COC(=O)[C@]12CC[C@@H](C(C)=O)[C@@H]1[C@H]1CC[C@@H]3[C@@]4(C)C/C(=C/c5cccnc5)C(=O)C(C)(C)[C@@H]4CC[C@@]3(C)[C@]1(C)CC2
active: HCT-116 colon 3.92%
inactive: T-47D breast 24.4% | BT-549 breast 46% | MDA-MB-435 melanoma 72.6% | SW-620 colon 25.3% | MCF7 breast 19.2% | KM12 colon 60.5%

C=C(C)[C@@H]1CC[C@]2(CN)CC[C@]3(C)[C@H](CC[C@@H]4[C@@](C)(CCCN)[C@H](C(=C)C)CC[C@]43C)[C@@H]12
inactive: T-47D breast 88.6% | BT-549 breast 92.1% | MDA-MB-435 melanoma 96.2% | SW-620 colon 88.9% | MCF7 breast 71.8% | HCC-2998 colon 77% | KM12 colon 88.1%

C=C(C)[C@@H]1CC[C@]2(C)[C@H](CC=C3[C@@H]4CC(C)(C)CC[C@]4(C=O)CC[C@]32C)[C@@]1(C)CCCN
inactive: T-47D breast 79.1% | BT-549 breast 87.3% | MDA-MB-435 melanoma 95.1% | SW-620 colon 29.5% | MCF7 breast 39% | HCC-2998 colon 40.1% | KM12 colon 77.3%

NNC(=O)c1nc2ccccc2[nH]1
inactive: T-47D breast 89.8% | BT-549 breast 95.4% | MDA-MB-435 melanoma 109% | SW-620 colon 105% | MCF7 breast 104% | HCC-2998 colon 104% | KM12 colon 102%

CC1=CC(=O)N(c2cccc3c(N4C(=O)C=C(C)C4=O)cccc23)C1=O
inactive: T-47D breast 30.1% | BT-549 breast 99.7% | MDA-MB-435 melanoma 80.6% | SW-620 colon 14.3% | MCF7 breast 57.7% | HCC-2998 colon 105% | KM12 colon 106%

CCOC(=O)C1OC1(c1ccccc1)c1ccccc1 (configuration not stated)
inactive: T-47D breast 110% | BT-549 breast 110% | MDA-MB-435 melanoma 104% | SW-620 colon 105% | MCF7 breast 105% | HCC-2998 colon 117% | KM12 colon 94.3%

CCCNc1nc(N(C)O)nc(N(C)O)n1
inactive: T-47D breast 28.2% | BT-549 breast 68.5% | MDA-MB-435 melanoma 51.2% | SW-620 colon 38.1% | MCF7 breast 15.6% | HCC-2998 colon 24.5% | KM12 colon 41.5%

NC(Cc1ccc(O)cc1)C(=O)N/N=C/c1ccccc1O (configuration not stated)
inactive: T-47D breast 98.1% | BT-549 breast 95.4% | MDA-MB-435 melanoma 108% | SW-620 colon 107% | MCF7 breast 96.2% | HCC-2998 colon 100% | KM12 colon 97.6%

CCC(CC)C(=O)OC(C)COc1ccc(C(C)(C)C)cc1 (configuration not stated)
inactive: T-47D breast 113% | BT-549 breast 109% | MDA-MB-435 melanoma 105% | SW-620 colon 106% | MCF7 breast 101% | HCC-2998 colon 101% | KM12 colon 102%

Cn1cc(-c2nc(-c3c[nH]c4ncccc34)cs2)c2cc(Cl)ccc21
inactive: T-47D breast 38.9% | BT-549 breast 70.6% | MDA-MB-435 melanoma 51.9% | SW-620 colon 73.3% | MCF7 breast 17% | HCC-2998 colon 80.6%
active: KM12 colon 9.88%

CC(CNc1nc(Nc2ccc(Cl)c(Cl)c2)nc(C(Cl)(Cl)Cl)n1)N(C)C (configuration not stated)
active: MDA-MB-435 melanoma -47.1% | SW-620 colon -74.8% | MCF7 breast -64.8% | HCC-2998 colon -79.4% | KM12 colon -88.4%
inactive: T-47D breast 20.4% | BT-549 breast 45.6%
